Test results from PubChem BioAssay (NCI).
About 83,000 compounds went through this panel and 20% of them were active in at least one assay; those are over-represented in the sample as a whole.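 Cells were grown in 96-well plates and exposed to the test compound at a single concentration for 48 hours; results are reported as percent growth, with values below 10 considered active.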 Active and inactive are the calls of the source.

Assays:
Assay in all cases: NCI-60 one-dose screen, 48 h (100 = growth as untreated, 0 = no growth, -100 = all killed)
Settings in all cases: 10 µM unless noted
NCI-H23 lung = test system: NCI-H23 lung
NCI-H226 lung = test system: NCI-H226 lung
NCI-H322M lung = test system: NCI-H322M lung
HOP-62 NSCLC = test system: HOP-62 NSCLC
NCI-H460 lung = test system: NCI-H460 lung
HOP-92 NSCLC = test system: HOP-92 NSCLC
NCI-H522 lung = test system: NCI-H522 lung
A549/ATCC NSCLC = test system: A549/ATCC NSCLC
786-0 renal = test system: 786-0 renal
COLO 205 colon = test system: COLO 205 colon
DU-145 prostate = test system: DU-145 prostate
K-562 leukemia = test system: K-562 leukemia
MALME-3M melanoma = test system: MALME-3M melanoma
MDA-MB-231 breast = test system: MDA-MB-231 breast
RXF 393 renal = test system: RXF 393 renal
SF-268 CNS = test system: SF-268 CNS
SF-295 CNS = test system: SF-295 CNS
SF-539 CNS = test system: SF-539 CNS
UACC-257 melanoma = test system: UACC-257 melanoma
M14 melanoma = test system: M14 melanoma

Measured: growth

CC1Cc2c(Cl)ncnc2N(C)c2ccc(O)cc21 (centres undefined)
inactive: NCI-H23 lung 45.7% | NCI-H226 lung 82.2% | NCI-H322M lung 44.2% | HOP-62 NSCLC 53.8% | NCI-H460 lung 84.3% | HOP-92 NSCLC 85.1% | NCI-H522 lung 92.5% | A549/ATCC NSCLC 28.4% | COLO 205 colon 91.7% | DU-145 prostate 108% | K-562 leukemia 89.6% | MALME-3M melanoma 53.4% | MDA-MB-231 breast 21.1% | RXF 393 renal 32.1% | SF-268 CNS 29.1% | SF-295 CNS 49.7% | SF-539 CNS 34.6% | UACC-257 melanoma 33.9%
active: 786-0 renal -3.93%

N#C/C(C(=O)c1ccccc1)=C1/C(=O)Nc2ccccc21
active: 786-0 renal 6.59%
inactive: NCI-H23 lung 102% | NCI-H226 lung 104% | NCI-H322M lung 100% | HOP-62 NSCLC 86.3% | NCI-H460 lung 106% | HOP-92 NSCLC 105% | NCI-H522 lung 97.6% | A549/ATCC NSCLC 106% | COLO 205 colon 105% | DU-145 prostate 105% | K-562 leukemia 88.6% | MALME-3M melanoma 108% | MDA-MB-231 breast 93.2% | RXF 393 renal 113% | SF-268 CNS 95.7% | SF-295 CNS 98.5% | SF-539 CNS 97.3% | UACC-257 melanoma 95.4%

Cc1ncc(C(=O)Nc2ccc(CN3CCN(C)CC3)c(C(F)(F)F)c2)cc1C#Cc1c(N)ncc2ccc(C#N)cc12
active: HOP-92 NSCLC -8.03% | 786-0 renal -51% | COLO 205 colon 7.77% | K-562 leukemia 4.11% | MALME-3M melanoma -34.3% | MDA-MB-231 breast -12.5% | RXF 393 renal -45% | UACC-257 melanoma -1.39%
inactive: NCI-H23 lung 35.8% | NCI-H226 lung 19.9% | NCI-H322M lung 34.4% | HOP-62 NSCLC 16.5% | NCI-H460 lung 43.4% | NCI-H522 lung 46.9% | A549/ATCC NSCLC 34.4% | DU-145 prostate 27.7% | SF-268 CNS 42.1% | SF-295 CNS 74.4% | SF-539 CNS 48.4%

C=CCCCCCCCCC(=O)OC(C)C
inactive: NCI-H23 lung 98.4% | NCI-H226 lung 102% | NCI-H322M lung 94% | HOP-62 NSCLC 97.5% | NCI-H460 lung 100% | HOP-92 NSCLC 82.3% | NCI-H522 lung 91.7% | A549/ATCC NSCLC 99.2% | 786-0 renal 104% | COLO 205 colon 105% | DU-145 prostate 101% | K-562 leukemia 107% | MALME-3M melanoma 78.9% | MDA-MB-231 breast 97.4% | RXF 393 renal 93.2% | SF-268 CNS 96.9% | SF-295 CNS 98.8% | SF-539 CNS 104% | UACC-257 melanoma 94.9%

O=C1/C(=C/c2cccc(OCc3ccccc3)c2)Oc2cc(OCCN3CCCCC3)ccc21
active: K-562 leukemia -37.8%
inactive: NCI-H23 lung 86.4% | NCI-H226 lung 100% | NCI-H322M lung 75.4% | HOP-62 NSCLC 89.4% | NCI-H460 lung 83.3% | HOP-92 NSCLC 46.9% | NCI-H522 lung 106% | A549/ATCC NSCLC 79.5% | 786-0 renal 67.7% | COLO 205 colon 93.8% | DU-145 prostate 88.1% | MALME-3M melanoma 58.3% | MDA-MB-231 breast 71% | RXF 393 renal 68.6% | SF-268 CNS 81% | SF-295 CNS 95.5% | SF-539 CNS 68.1% | UACC-257 melanoma 94.5% | M14 melanoma 88.6%

CC1(C)C(=O)/C(=C\c2ccco2)C[C@]2(C)[C@H]3CC=C4[C@@H]5C[C@](C)(C(=O)O)CC[C@]5(C)CC[C@@]4(C)[C@]3(C)CC[C@@H]12
active: NCI-H23 lung -64% [100 µM] | NCI-H226 lung -29.3% [100 µM] | NCI-H322M lung -91.9% [100 µM] | HOP-62 NSCLC -67.7% [100 µM] | NCI-H460 lung -73.5% [100 µM] | HOP-92 NSCLC -82.8% [100 µM] | NCI-H522 lung -64.4% [100 µM] | A549/ATCC NSCLC -67.6% [100 µM] | 786-0 renal -53.6% [100 µM] | COLO 205 colon -62.2% [100 µM] | DU-145 prostate -33.5% [100 µM] | K-562 leukemia 4.42% [100 µM] | MALME-3M melanoma -70% [100 µM] | MDA-MB-231 breast -58.5% [100 µM] | RXF 393 renal -85.6% [100 µM] | SF-268 CNS -77.7% [100 µM] | SF-295 CNS -48.8% [100 µM] | SF-539 CNS -77.5% [100 µM] | UACC-257 melanoma -49.3% [100 µM]

C[C@H]1[C@H](C)CC[C@]2(C(=O)N3CCN(C)CC3)CC[C@]3(C)C(=CC[C@@H]4[C@@]5(C)C/C(=C/c6ccco6)C(=O)C(C)(C)[C@@H]5CC[C@]43C)[C@H]12
active: NCI-H460 lung 6.22% [100 µM] | NCI-H522 lung 4.91% [100 µM]
inactive: NCI-H23 lung 32.5% [100 µM] | NCI-H226 lung 37.4% [100 µM] | NCI-H322M lung 51.6% [100 µM] | HOP-62 NSCLC 35.8% [100 µM] | HOP-92 NSCLC 56.9% [100 µM] | A549/ATCC NSCLC 24.8% [100 µM] | 786-0 renal 40.6% [100 µM] | COLO 205 colon 40.4% [100 µM] | DU-145 prostate 50.4% [100 µM] | K-562 leukemia 28.2% [100 µM] | MALME-3M melanoma 45.7% [100 µM] | MDA-MB-231 breast 15.6% [100 µM] | RXF 393 renal 55.1% [100 µM] | SF-268 CNS 50.3% [100 µM] | SF-295 CNS 29.8% [100 µM] | SF-539 CNS 46.2% [100 µM] | UACC-257 melanoma 22.5% [100 µM]
